For 40 compounds, growth results are on record in PubChem BioAssay (NCI).

The panel holds about 83,000 compounds, 20% with a hit somewhere; the sample as a whole holds those more often.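 Each cell line was grown in a 96-well plate and treated with one concentration of compound for 48 hours. Values below 10 were considered active.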 A number with no mark means an inactive call. The source made the active and inactive calls.

The experiment concerns HL-60(TB) leukemia. Description: NCI-60 one-dose screen, 48 h (100 = growth as untreated, 0 = no growth, -100 = all killed). To be noted: 10 µM unless noted.
For the compound `COc1cc(-c2cc(-c3cc(OC)c(OC)c(OC)c3)nc3nc(N)[nH]c(=O)c23)ccc1Oc1ccnc2cc(Cl)ccc12`, the growth was 11.4%. `O=C(/C=C/c1cccc(B(O)O)c1)c1cccc(B(O)O)c1`: the growth was -13.8% (active).

In the case of `CC(C)=CCc1ccc(O)c(=O)cc1C(C)C`, the growth was -1.27% (active). `COc1cc(-c2csc(NC(=O)c3ccc(N4CCOCC4)c(C(F)(F)F)c3)n2)cc(OC)c1OC`: the growth was 15.6%.

`CN1CCN(Cc2ccc(NC(=O)c3nc4ccc5[nH]ncc5c4c4c3CCCC4)cc2C(F)(F)F)CC1`: the growth is -57.4% (active). With `C=CCOc1ccc(/C(O)=C2\C(=O)C(=O)N(c3nccs3)C2c2ccccc2F)cc1` (stereo not given) the figure was 81.1%; with `Cc1ccccc1SSc1ccccc1C`, 99.6%; with `O=c1cc(-c2ccccc2)[nH]c2ccccc12`, 45%. The result for `Cc1ccc2c(c1)c(Sc1ccc(C(=O)NO)cc1)c1n2CN(C)CC1` reads 21.4%. The result for `CC12CC3CC1C(C(=O)O2)C3C(=O)O` (stereo not given) reads 95.6%. With `CO/C(=C1/NC(=O)C(Cc2ccc(O)c(Br)c2)N(C)C(=O)C(C)NC(=O)CCC/C=C(\C)CCC(C)OC1=O)c1ccccc1` (stereo not given), the growth is -58.6% (active).

Turning to `CCN(CC)CCn1c2ccc(OC)cc2c2sc3cc(O)ccc3c(=O)c21`, the growth is 31%. Consider `COc1ccc(-c2cc(=O)oc3ccc(Cl)cc23)cc1F`, for which the growth was -21.9% (active). The result for `CCOC(=O)c1ccc(-c2ccc3cc(OC)ccc3c2)nc1C` reads 91.2%. The result for `COc1ccc(-c2nn(-c3ccc(NC(=O)c4ccc(Cl)c(Cl)c4)cc3)cc2-c2ccncc2)cc1Cl` reads 13.5%; that for `CC(C)[C@@]12C[C@@H](OC(=O)COC(=O)c3ccccc3)[C@@](C)(O1)[C@@H]1CC[C@@H](C)[C@H]1[C@@H]2OC(=O)/C=C/c1ccccc1`, 94.5%; that for `N#Cc1c(N)nc(Nc2nc3ccccc3[nH]2)nc1-c1ccc(Cl)cc1`, 106%. Turning to `OC[C@@H](O)C(O[C@@H]1O[C@H](CO)[C@H](O)[C@H](O)[C@H]1O)[C@H](O)[C@@H](O)CO` (stereo not given in full), the growth was 94.9%. For `CCOC(=O)c1ccc(C(C)(C)C)cc1`, the growth is 90.4%. As to `COc1ccc(-c2c3c(nc4n[nH]c(-c5ccc(Cl)cc5)c24)-c2ccccc2C(=O)C3=O)cc1`, the growth is 11.7%.

Regarding `O=C1/C(=C/c2cn(-c3ccccc3)nc2-c2ccccc2)SC(=S)N1c1ccccc1`, the growth was 103%. As for `O=C(O)COc1ccc([N+](=O)[O-])cc1Cl`, the growth was 108%. The result for `Nc1c(C(=O)Nc2ccccn2)sc2nc3c(cc12)C(=O)CCC3` reads 5.15% (active); that for `CCNCCNc1cc(-c2ccc(Cl)c(Cl)c2)c(C#N)c2nc3ccccc3n12`, -62.3% (active). As for `CCN(CC)CC(C)Nc1ccc(C)c2sc3ccccc3c(=O)c12` (stereo not given), the growth was 50.8%. The result for `Oc1ccc2c(=S)cc(-c3ccc(Br)cc3)oc2c1O` reads -22% (active); that for `COc1cc(C(=O)OCCCCCCCCCCC[P+](c2ccccc2)(c2ccccc2)c2ccccc2)ccc1O`, -56% (active).

As to `CC(C)CSc1ncnc2nc[nH]c12`, the growth is 133%. With `O=C1/C(=C/c2ccc(Oc3ccccc3)cc2)N=C(c2ccccc2)N1CCc1cccs1` the figure was 86%; with `CCC[S@@](=O)c1ccc2nc(NC(=O)OC)[nH]c2c1`, 56.6%; with `COC(CCCl)c1ccc(Cl)cc1` (stereo not given), 94.2%.

In the case of `C[C@@H]1C(=O)N(C[C@H](Cc2ccccc2)NC(=O)OCc2ccccc2)[C@]1(Cc1ccccc1)C(=O)OCc1ccccc1`, the growth is 37.4%. The result for `Cc1ccc(-c2nc(/C=C3/C(=O)N(C)c4ccc(F)cc43)c3ccccn23)cc1` reads 102%. In the case of `COc1ccc(OC)c(Nc2nnc(-c3ccc(O)c(OC)c3)o2)c1`, the growth is 87.3%. The result for `Nc1ncn(C2OC(CO)C(O)C2O)c(=O)n1` (stereo not given) reads -44.6% (active); that for `Cc1ccccc1C[P+](c1ccccc1)(c1ccccc1)c1ccccc1`, 1.16% (active); that for `O=C(c1cccc(N2CCOCC2)n1)c1c[nH]c2ccccc12`, 98.9%. Take `O=C(Cn1nnc2ccccc21)N/N=C/c1c[nH]c2ccccc12`: the growth was 31.1%.

`CC12CC(C#N)CCC1O2` (stereo not given): the growth is 101%. `C=CC(=O)N1CCN(c2ccc3cccc(NC(=O)c4cnc(C)cn4)c3n2)CC1`: the growth was 26.6%.
